From PubChem BioAssay
USP8 inh: human USP8 deubiquitinase inhibition. P40818. purified USP8, Ub-rhodamine cleavage fluorescence, 30 min. inhibition, % at 20 µM. 47,000 tested, 4.2% active
USP10 inh: blocks human USP10 ubiquitin-rhodamine cleavage | AID 1645856 | purified USP10, Ub-rhodamine fluorescence, 60 min | inhibition, % at 20 µM | 47,000 tested, 1.1% active | Q14694
OTUD3 block: blocks human OTUD3 ubiquitin-rhodamine cleavage | Q5T2D3 | purified OTUD3, Ub-rhodamine fluorescence, 2 h | inhibition, % at 25 µM | 47,000 tested, 0.7% active
USP7 block: inhibitors of human USP7 deubiquitinase. inhibition, % at 20 µM. 47,000 tested, 0.3% active. purified USP7, Ub-rhodamine cleavage fluorescence. Q93009
UCHL1 inh: inhibitors of human UCHL1 deubiquitinase | P09936 | AID 1645859 | 47,000 tested, 0.2% active | inhibition, % at 20 µM | purified UCHL1, Ub-rhodamine cleavage fluorescence
* = called active by the depositor. Only some compounds are listed: those with a hit (about 4.9% of all), similar ones and a draw of the others. Cut-off read from the data, not from the text of the source: active = inhibition above about 30%; inactive = the rest.

SMILES	USP8 inh	USP10 inh	OTUD3 block	USP7 block	UCHL1 inh
Cc1ccc2cccc(OCc3nnc(SCC(=O)c4ccc(Cl)cc4)n3C)c2n1	33*	13	21	8	7
Cc1ccc(-n2ccc(=O)c(-c3nc(-c4ccccc4F)no3)n2)cc1	9	-2	0	-6	1
Cc1cc(F)ccc1NC(=O)CN1C(=O)C2CCCN2C(=O)c2ccc(F)cc21 (stereo unspecified)	5	3	3	-6	0
COc1ccc(NC(=O)c2ccc(-n3nnnc3SC)cc2)cc1Cl	-12	17	87*	4	0
COc1ccc2nc(NC(=O)c3cc4ccc5cccnc5c4[nH]3)sc2c1	80*	33*	6	22	12
CCc1nc2c(NC(=O)NC3CCCCC3)cccn2n1	32*	-2	-6	-1	0
COc1ccc2c(c1)CCc1c-2n[nH]c1C(=O)NCCN1CCOCC1	1	0	4	5	1
NC(=O)C1(N2CCCCC2)CCN(C(=O)c2[nH]nc3c2CCc2ccccc2-3)CC1	87*	-5	-11	4	4
CC1=C(c2ccc(C(C)C)cc2)S(=O)(=O)N(CC(=O)Nc2ccccc2C)C1=O	27	13	28	8	9
Cc1cc(Cl)ccc1OCc1sc(-c2ccc(Cl)cc2)nc1C	-14	-1	-8	-14	0
CC(=O)Nc1ccc(S(=O)(=O)Nc2cc(-c3ccccc3)nn2C)cc1	0	-6	0	-5	-6
COc1ccc2cc(C(=O)NCc3ccccn3)[nH]c2c1	-24	-3	-5	0	-2
CCOc1ccc(NS(=O)(=O)c2ccc(NC(=O)Nc3ccccc3)cc2)cc1	45*	34*	-8	20	6
COc1ccc(NC(=O)c2cc(-c3cccnc3)n[nH]2)cc1Cl	65*	9	9	2	2
Cc1cc(=O)n(CC(=O)NCCC2=CCCCC2)c(N2CCCCC2)n1	-3	0	0	-8	-1
Cc1ccc(C(=O)Nc2nc(C)cc(C)c2-c2noc(C)n2)cc1	-1	-3	-10	0	-3
CCOC(=O)N1CCN(C(=O)c2ccc(CNS(=O)(=O)c3ccc(NC(C)=O)cc3)cc2)CC1	22	3	10	5	2
O=C(Cc1nnc(-c2cnccn2)o1)Nc1ccc(C(F)(F)F)cc1	55*	-1	10	2	3
O=C(NCc1ccco1)c1ccc2c(=O)nc3c(-c4ccccc4)n[nH]n3c2c1	1	7	0	5	11
COc1ccc(OC)c(NC(=O)c2ccc(-n3nnnc3SC)cc2)c1	20	1	-5	-3	1
Cc1ccc(C2c3c(C)nn(-c4ccccc4)c3Oc3ncn4nc(-c5ccccc5O)nc4c32)cc1 (stereo unspecified)	41*	-1	7	6	0
O=S(=O)(c1cccc(F)c1)N1CCN(c2nnnn2-c2ccccc2)CC1	-9	2	41*	2	-2
COc1cccc(OC)c1C(=O)Nc1cccc(-c2ccc(N3CCCC3)nn2)c1	5	2	0	3	2
O=C(Nc1ccccn1)c1noc2c1CCc1sccc1-2	88*	5	-9	-3	-1
Cc1noc(-c2ccc(-n3cnc(C(=O)NC4CCCCCC4)c3)nc2)n1	35*	0	9	6	2
SMILES	USP8 inh	USP10 inh	OTUD3 block	USP7 block	UCHL1 inh
Cc1ccc2c(c1)CCCN2C(=O)c1cn(Cc2ccccc2)nc1-c1cccnc1	53*	-7	-35	-47	-21
Cc1nn(-c2ccccc2)c(Cl)c1C(=O)N1c2ccccc2CC1C (stereo unspecified)	4	6	9	3	7
COCCCNC(=O)c1ccc(Cn2c(=O)c3ccccc3n(CC(=O)NCc3ccco3)c2=O)cc1	-22	-2	-17	-2	-11
Cc1ccc(Cn2c(C(=O)Nc3cccnc3)cc3sccc32)cc1	43*	3	7	8	2
COc1cccc(CNC(=O)c2ccc3c(c2)NC(=O)C2CCCN32)c1OC (stereo unspecified)	70*	-3	-20	-2	-1
CCOc1ccccc1-c1cc(NC(=O)c2cc3ccc4cccnc4c3[nH]2)on1	69*	53*	30	15	1
CC(=O)c1cccc(NC(=O)c2cc(-c3cccnc3)n[nH]2)c1	4	7	-2	1	5
Cc1cccc(NC(=O)c2cnc(N3CCCCC3)c3ccccc23)n1	36*	-3	-16	-7	0
Cc1nc(Nc2ccc(Cl)cn2)sc1C(=O)NCc1ccccn1	50*	2	0	8	1
Cc1nc(N2CCOCC2)c2c(C(=O)Nc3ccccc3)c(C)oc2n1	-3	3	-4	-3	-1
Cc1nn(Cc2ccccc2)c2sc(C(=O)Nc3nc4ccccc4[nH]3)cc12	84*	20	16	10	4
N#Cc1cccc(S(=O)(=O)c2c[nH]c3cc(Cl)ccc3c2=O)c1	57*	15	8	5	1
CC(=O)N1CCc2ccccc2C1C(=O)NCc1ccc2c(c1)OCO2 (stereo unspecified)	-14	-9	-7	-41	-5
CC1=C(C(=O)OC2CCCC2)C(c2ccc(Cl)c([N+](=O)[O-])c2)CC(=O)N1 (stereo unspecified)	0	6	4	-46	6
O=C(OC1CCCCC1=O)c1c2c(nc3ccccc13)CCCCC2 (stereo unspecified)	-7	0	-5	-31	1
CCCn1nc(-n2cnnc2)c(NC(=O)c2ccccc2OCC)c1C	2	-1	-5	3	0
O=C(Cn1c(=O)n(-c2ccc(F)cc2)c(=O)c2oc3ccccc3c21)NC1CCCCC1	41*	7	10	7	-1
O=C(Nc1ccc2c(c1)OCCO2)C1CCN(C(=O)c2ccccc2)CC1	0	5	18	-9	1
COc1ccccc1CNC(=O)c1ccccc1OCc1ccccc1Cl	13	12	30*	-13	6
N#Cc1c(-c2ccc3c(c2)OCO3)ccn2nc(-c3ccco3)nc12	27	-7	-10	-23	-8
Cn1cccc1CN(C(=O)c1ccc(F)cc1Cl)C1CC1	-83	5	4	0	-2
CCN1CCC2(CC1)N=C(c1ccccc1)CC(c1cccc(OC)c1O)N2 (stereo unspecified)	60*	-8	-5	-1	0
O=C(COc1ccccc1)Nc1ccc(-c2nc3cnccc3o2)c(O)c1	84*	25	-18	36*	-2
O=C(COc1coc(CN2CCc3ccccc3C2)cc1=O)Nc1cccc(F)c1	30*	6	6	5	5
O=C(NCc1ccccc1F)c1c(O)c2cnn(Cc3ccccc3)c2[nH]c1=O	80*	16	7	4	3
